Measurements published in a collection of fitness landscapes (doi:10.1016/j.celrep.2020.107928).
The full ranking holds about 81,000 sequences; the median of “one-hybrid fitness for binding NBS DNA” is about -0.1, and the highest 2% start at about 0.36. The sample holds the highest values, similar sequences and a random draw of the others, so the mix is not that of the screen.

B1: Caulobacter ParB omega fusion; a variant is named by its letters at X, in order, B8GW30 (parent)
chain: MESVVVGEPGMSEGRRGLGRGLSALLGEVDAAPAQAPGEQLGGSREAPIEILQRNPDQPRRTFREEDLEDLSNSIREKGVLQPILVRPSPDTAGEYQIVAGERAWRAAQRAGLKTVPIMVRELDDLAVLEIGIIENVQRADLNVLEEALSYKVLMEKFERTQENIAQTIGKSXSHVANXMRLLXLPDEVQSYLVSGELTAXHARAIAAAADPVALAKQIIEGGLSVRETEALARKAPNLSAGKSKGGRPPRVKDTDTQALESDLSSVLGLDVSIDHRGSTGTLTITYATLEQLDDLCNRLTRGI

Variants of: B1
Test: one-hybrid fitness for binding NBS DNA (the Noc-binding site; scaled: cognate 1, non-cognate 0); higher = stronger binding
Conditions: with NBS DNA site
How it was run: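 Caulobacter ParB libraries with four specificity codons randomised were screened by bacterial one-hybrid selection in the E. coli USO strain, using a HIS3 reporter whose site lies 19 bp from the promoter. Selection ran for 48 hours at 37°C on M9 lacking histidine, with 0.1 mM IPTG and 5 mM 3-AT. Plasmids were Illumina-sequenced before and after selection, three replicate libraries were pooled, and variants with under 10 reads were dropped. Fitness is the log change in each variant's read ratio to wild type, rescaled against the cognate and non-cognate sites.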

Variant | one-hybrid fitness for binding NBS DNA
SNWL | ≤ 0.2
SNVR | ≤ 0.2
DAAD | ≤ 0.2
TRAA | ≤ 0.2
DDQR | ≤ 0.2
RITT | 0.421
RITG | ≤ 0.2
RITF | ≤ 0.2
RATK | ≤ 0.2
RATQ | ≤ 0.2
RATT | 0.415
TSFV | ≤ 0.2
LPSF | ≤ 0.2
RRWP | ≤ 0.2
RRWH | 0.401
RRWN | 0.222
RRWD | ≤ 0.2
RRWF | ≤ 0.2
RRWS | 0.628
HLQS | ≤ 0.2
MSNG | ≤ 0.2
HQPF | ≤ 0.2
PSTH | ≤ 0.2
GLWQ | ≤ 0.2
RYTD | ≤ 0.2
RYTP | ≤ 0.2

Variant | one-hybrid fitness for binding NBS DNA
RYTC | ≤ 0.2
RYTT | 0.461
RYTR | 0.469
RYTS | 0.453
RYTK | ≤ 0.2
RYTH | ≤ 0.2
RYTN | ≤ 0.2
TSVC | ≤ 0.2
LPCE | ≤ 0.2
YSAT | ≤ 0.2
QALP | ≤ 0.2
QSLD | ≤ 0.2
QALR | 0.424
QSLR | 0.452
QSLH | ≤ 0.2
QMLH | ≤ 0.2
QKLP | ≤ 0.2
QMLD | ≤ 0.2
QKLR | 0.491
QALH | ≤ 0.2
QKLN | ≤ 0.2
QMLR | 0.5
DSDF | ≤ 0.2
RWRC | ≤ 0.2
PLVT | ≤ 0.2
DMHW | ≤ 0.2

Variant | one-hybrid fitness for binding NBS DNA
TRSF | ≤ 0.2
IKKC | ≤ 0.2
QHLR | 0.445
QTLN | ≤ 0.2
QPLR | ≤ 0.2
QILR | 0.335
QHLH | ≤ 0.2
QTLH | 0.223
QHLP | ≤ 0.2
QTLR | 0.639
QCLR | 0.562
WSWT | ≤ 0.2
AVHS | ≤ 0.2
GHKE | ≤ 0.2
MTRR | 0.273
QQRR | 1.09
DQYR | ≤ 0.2
QQYP | ≤ 0.2
QQAN | ≤ 0.2
QQHG | ≤ 0.2
QQAP | ≤ 0.2
QQHR | 0.683
QQHF | ≤ 0.2
DQRR | ≤ 0.2
QQYR | 0.578
QQRE | 0.332

Variant | one-hybrid fitness for binding NBS DNA
QQAR | 0.654
KIQL | ≤ 0.2
YWII | ≤ 0.2
AFHM | ≤ 0.2
TVSR | ≤ 0.2
PDRQ | ≤ 0.2
TNMG | ≤ 0.2
QQFR | 0.491
QQCK | ≤ 0.2
QQLM | ≤ 0.2
QQLG | ≤ 0.2
QQLR | 0.567
NQFR | ≤ 0.2
QQGK | ≤ 0.2
QQCD | ≤ 0.2
QQCR | 0.63
QQGC | ≤ 0.2
QQGR | 0.672
TPFT | ≤ 0.2
ATSG | ≤ 0.2
VDTI | ≤ 0.2
HTCG | ≤ 0.2
PHKP | ≤ 0.2
NAEM | ≤ 0.2
IYRA | ≤ 0.2
LQHD | ≤ 0.2

Variant | one-hybrid fitness for binding NBS DNA
WGPQ | ≤ 0.2
LPFS | ≤ 0.2
QQWR | 0.514
QQQP | ≤ 0.2
QQEG | ≤ 0.2
QQER | 0.426
QQSC | ≤ 0.2
QQWM | ≤ 0.2
QQQR | 0.586
QQQD | ≤ 0.2
QQSG | ≤ 0.2
QQSR | 0.635
QQEY | ≤ 0.2
QQWY | ≤ 0.2
YILL | ≤ 0.2
KDKK | ≤ 0.2
ANDS | ≤ 0.2
PLNC | ≤ 0.2
EYLC | ≤ 0.2
RVEC | ≤ 0.2
GVRI | ≤ 0.2
ESSI | ≤ 0.2
DESV | ≤ 0.2
QCGH | 0.282
QMGN | ≤ 0.2
QRGH | 0.616

Variant | one-hybrid fitness for binding NBS DNA
QRGF | 0.33
QPGN | ≤ 0.2
QCGS | 0.487
QCGN | ≤ 0.2
QRGN | 0.418
QPGS | ≤ 0.2
QMGP | ≤ 0.2
QSGS | 0.358
QMGS | 0.42
NPLC | ≤ 0.2
QMPM | ≤ 0.2
ANEK | ≤ 0.2
DSVS | ≤ 0.2
KKWY | ≤ 0.2
CPMG | ≤ 0.2
LRFA | ≤ 0.2
LPEF | ≤ 0.2
WQTP | ≤ 0.2
ANVT | ≤ 0.2
ITKV | ≤ 0.2
TWPS | ≤ 0.2
FCRR | 0.277
LVQT | ≤ 0.2
